According to PubChem BioAssay (NCI):
About 79,000 compounds went through this panel and 15% of them were active in at least one assay; those are over-represented in the sample as a whole. No stated cut-off is given here; in the data, active means growth inhibition above about 70%; inactive means the rest.

Columns and labels:
[1] = NCI Yeast Anticancer Drug Screen. Data for the rad50 strain (AID 155);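 further: 0% = growth of vehicle-only cultures of the same strain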; conditions: S. cerevisiae rad50 strain growth inhibition; at 50.0 µM; stronger effect = higher value
Outline: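 Yeast carrying a defined DNA repair defect were exposed to test compounds, and growth was compared with vehicle-treated controls to give percent inhibition.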

[2] = NCI Yeast Anticancer Drug Screen. Data for the mec2-1 strain (AID 157); conditions: S. cerevisiae mec2-1 strain, at 50.0 µM, stronger effect = higher value
Outline: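 Yeast mec2-1 mutant treated with compound. Readout: growth inhibition vs vehicle controls.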

[3] = NCI Yeast Anticancer Drug Screen. Data for the sgs1 mgt1 strain (AID 161);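 further: 0% = growth of cultures given vehicle only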; conditions: S. cerevisiae sgs1 mgt1 strain, at 50.0 µM, stronger effect = higher value
Outline: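 Test agents were incubated with a DNA-repair-mutant yeast strain. Growth was then read and compared against vehicle-treated controls.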

[4] = NCI Yeast Anticancer Drug Screen. Data for the cln2 rad14 strain (AID 165);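 further: 0% = growth equal to vehicle treated cultures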; conditions: S. cerevisiae cln2 rad14 strain, at 50.0 µM, stronger effect = higher value
Outline: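 cln2 rad14 yeast strain; compound exposure; growth inhibition read vs vehicle controls.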

[5] = NCI Yeast Anticancer Drug Screen. Data for the bub3 strain (AID 167); conditions: S. cerevisiae bub3 mutant strain, at 50.0 µM, stronger effect = higher value
Outline: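 Compounds were applied to a genetically altered yeast strain carrying a cell-cycle control defect. Growth inhibition was scored against vehicle-treated controls.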

[6] = NCI Yeast Anticancer Drug Screen. Data for the mlh1 rad18 strain (AID 175); conditions: S. cerevisiae mlh1 rad18 strain growth inhibition; at 50.0 µM; stronger effect = higher value
Outline: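 Yeast w/ defined DNA-repair lesions; compound exposure; growth vs vehicle controls → % inhibition.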

Measured: growth inhibition

CN1CCOC1(C)CO (configuration not stated)
inactive: [1] 3.85% | [2] -16.7% | [3] -10.3% | [4] -20.6% | [5] -8.5% | [6] -55%

Cc1cccc(Cl)c1N
inactive: [1] -5.55% | [2] -7.95% | [3] 6.9% | [4] 3.15% | [5] -2.4% | [6] -3.15%

COc1ccc(N=C2C(=Nc3ccc(OC)cc3)N(c3ccccc3[N+](=O)[O-])C(=S)N2c2ccc(OC)cc2)cc1
inactive: [1] 3.6% | [2] -24% | [3] 10.7% | [4] -49.5% | [5] -1.35% | [6] -10.9%

Cc1c(-c2ccc(Cl)cc2)n[nH]c1-c1[nH]nc(-c2ccc(Cl)cc2)c1C
inactive: [1] -2.3% | [2] -1.95% | [3] -26.1% | [4] 3.75% | [5] -11.4% | [6] -1.9%

COC(=O)C(=O)C(C(=O)C(=O)Nc1cc(C)ccc1C)c1nc2ccccc2[nH]c1=O (configuration not stated)
inactive: [1] 13% | [2] -11.9% | [3] 14.4% | [4] 21.1% | [5] -13.7% | [6] 9.4%

O=C(/C=C/c1ccc([N+](=O)[O-])cc1)NN=C(c1ccccc1)c1ccccc1
inactive: [1] -20.4% | [2] -16.4% | [3] -12.3% | [4] -7.1% | [5] -9.5% | [6] -0.15%

O=C(c1ccc(Cl)cc1)c1cc([N+](=O)[O-])cc([N+](=O)[O-])c1
inactive: [1] -0.35% | [2] 3% | [3] -2.45% | [4] -49.6% | [5] 22.8% | [6] -8.75%

OC(Cc1ccc2ccccc2n1)(C(F)(F)Cl)C(F)(F)Cl
inactive: [1] -39% | [2] -55.2% | [3] -10.7% | [4] -9.7% | [5] -4.45% | [6] -31.1%

O=C1CCN(C(=O)C2=CC(=O)OC2)C1
inactive: [1] -15.2% | [2] -1.8% | [3] -5.1% | [4] -33.6% | [5] 5.15% | [6] -2.2%

O=C1C=CC(n2cc(F)c(=O)[nH]c2=O)O1 (configuration not stated)
inactive: [1] 27.1% | [2] 44.2% | [3] 44.9% | [4] 12.9% | [5] 9.3% | [6] -43.9%

CCCC(=O)C(N)CC(C)C (configuration not stated)
inactive: [1] -8.2% | [2] 5.4% | [3] 10.6% | [4] 1.15% | [5] 2.45% | [6] -4.15%

CC(C)c1cccc(C(C)C)c1NC1=CC(=O)C(=O)c2ccccc21
inactive: [1] -7.25% | [2] 14.4% | [3] -16.8% | [4] -0.2% | [5] 4.85% | [6] -7.85%

CCCCCCC(=O)CC(SCCS)c1ccc(Cl)c(Cl)c1 (configuration not stated)
inactive: [1] 4.65% | [2] 16.2% | [3] -4.3% | [4] 5.8% | [5] -1.4% | [6] 6.3%

O=[N+]([O-])c1ccc(N/N=C/C2CCCCCC2)c([N+](=O)[O-])c1
inactive: [1] 11.4% | [2] 13.6% | [3] -0.75% | [4] -147% | [5] -14.7% | [6] 4%

Nc1cc(=O)n(Cc2ccco2)c(=S)[nH]1
inactive: [1] 19.8% | [2] -16.6% | [3] 9.35% | [4] 2.75% | [5] -7.95% | [6] -8%

CCC(CO)Nc1nc2c(Cl)cc(Cl)cc2c2ccccc12 (configuration not stated)
inactive: [1] 11.1% | [2] 1.55% | [3] 18.4% | [4] -12.3% | [5] 12% | [6] 41.2%

O=C(NCCc1c[nH]c2ccccc12)C1CCCCC1
inactive: [1] -3.65% | [2] -5.45% | [3] 7.85% | [4] -25.6% | [5] 14.1% | [6] -10.1%

COc1ccc(CCNC(=S)NN)cc1OC
inactive: [1] -15.7% | [2] -23.6% | [3] -7.35% | [4] -23.5% | [5] -17% | [6] -28.7%

CCOC(=O)/C=C1\CCC(C)n2c1nccc2=O (configuration not stated)
inactive: [1] -14.1% | [2] 4.8% | [3] -6% | [4] -7.5% | [5] 14.5% | [6] 14.3%

CC(=O)Nc1ccc([N+](=O)[O-])cc1Cl
inactive: [1] 27.6% | [2] 16.9% | [3] 16.8% | [4] -3.15% | [5] 5.1% | [6] 26.4%

CCOC(=O)c1cn(Cc2ccccc2)c(=O)n1Cc1ccccc1
inactive: [1] 36% | [2] 23.3% | [3] 23.5% | [4] -2.4% | [5] 42.5% | [6] 56.1%

CC1(C)[C@H]2CC[C@@]1(C)C(=O)[C@H]2[N+](=O)[O-]
inactive: [1] 4.25% | [2] -20.2% | [3] -1.8% | [4] 7.85% | [5] -9.15% | [6] 8.75%

CC1OC(OC2C(CO)OC(O[C@H]3CC[C@@]4(C)C(=CC[C@H]5[C@@H]6C[C@@H]7O[C@]8(CC[C@@H](C)CN8)[C@@H](C)[C@@H]7[C@@]6(C)CC[C@@H]54)C3)C(O)C2O)C(O)C(O)C1O (some centres not stated)
inactive: [1] -17.1% | [2] -26.6% | [3] -0.75% | [4] 15.2% | [5] 6.1% | [6] 1.7%

C/C(=N/NC(N)=O)c1ccc([N+](=O)[O-])o1
inactive: [1] 29.9% | [2] 9.9% | [3] 30.8% | [4] 16.1% | [5] 14.9% | [6] 47.2%

C1CCC2(CC1)OCCS2
inactive: [1] 24.6% | [2] 1.6% | [3] 11.2% | [4] 7.8% | [5] -1.45% | [6] 6.15%

Nc1ncc2c(ncn2CC(O)CO)n1 (configuration not stated)
inactive: [1] -24.6% | [2] -2.5% | [3] -1.55% | [4] 4.65% | [5] -3% | [6] -3.25%

CC(C)(Cc1ccc([N+](=O)[O-])cc1)[N+](=O)[O-]
inactive: [1] 7.95% | [2] 11.3% | [3] 4.3% | [4] -7.55% | [5] 12.4% | [6] -0.05%

Clc1ccc(-c2nnc(-c3ccncc3)o2)c(Cl)c1
inactive: [1] 18.1% | [2] -4.5% | [3] 17.9% | [4] -1.6% | [5] 27.2% | [6] 15.6%

CC(C)(C)c1cc2c3c(c1)C(C(F)(F)F)(C(F)(F)F)OS3(=O)(O)OC2(C(F)(F)F)C(F)(F)F
inactive: [1] 22.5% | [2] 38.8% | [3] 15.8% | [4] -2.25% | [5] 4.2% | [6] 39%

Cc1cc(Cl)ccc1NC(=O)C1C(=O)N(c2ccc(Cl)cc2C)C(=O)/C1=N\NC(N)=S (configuration not stated)
inactive: [1] -16.6% | [2] -6.6% | [3] -22.5% | [4] -0.25% | [5] -2.5% | [6] -27.1%

CN1CCCN(C(=O)N(c2ccccc2)c2ccccc2)CC1
inactive: [1] -19.3% | [2] -12.8% | [3] 7.45% | [4] -3.6% | [5] -5.65% | [6] 7.4%

Oc1cccc(N=Cc2ccccc2O)c1
inactive: [1] 4.3% | [2] -4.85% | [3] 0.15% | [4] -18.8% | [5] -5.15% | [6] 0.15%

NCCCOCCN1CCN(c2ccccc2)CC1
inactive: [1] -0.75% | [2] -27.2% | [3] 0.75% | [4] -39.5% | [5] 2.95% | [6] 7.25%

COc1ccc(NC(=O)Oc2ccccc2C(N)=O)c(Cl)c1
inactive: [1] -2.05% | [2] 10.8% | [3] 3.65% | [4] 4.6% | [5] 18.4% | [6] 9.75%

O=C(COc1ccccc1Cl)N1N=C(c2ccccc2)CC1(O)c1ccccc1 (configuration not stated)
inactive: [1] -4.25% | [2] 10.1% | [3] 25% | [4] 8.35% | [5] 19.6% | [6] 15.9%

Nc1nnc(-c2ccccc2O)o1
inactive: [1] 36.3% | [2] 4.25% | [3] 23.7% | [4] 33.1% | [5] 21.4% | [6] 32.2%

COC(=O)c1ccc(N=Nc2ncc(CC(NC(C)=O)C(=O)OC)[nH]2)cc1 (configuration not stated)
inactive: [1] -16.9% | [2] -46.9% | [3] 20.9% | [4] -34.5% | [5] 4.2% | [6] -13.4%
